PubChem BioAssay AID720517 (National Center for Advancing Translational Sciences (NCATS), 2013)
Records with an inconclusive call do not appear. Activity calls are given as the source filed them. Calls follow the shape of the dose curve; as a rule, active = well fitted activation curve with a large enough effect; inconclusive = small, poorly fitted or top-dose-only effect; inactive = flat fitted curve, though single readings scatter.

Assay: qHTS for Inhibitors of Cell Surface uPA Generation: FP59 Counterscreen for Cherry-picked Compounds; also: 0% is about no effect
Conditions: FP59 anthrax toxin cytotoxicity counterscreen, cells; series mostly up to 115 µM; activity (protection from FP59): at the top concentration

Compound | activity (protection from FP59)
CCOC(=O)C1=C(CN2CCN(C(=O)c3ccco3)CC2)NC(=O)NC1c1ccccc1 (configuration not stated) | -0.369% (inactive)
CC(=O)c1cccc(NC(=O)N2C3CCC2CC(O)(c2cccnc2)C3)c1 (configuration not stated) | -1.35% (inactive)
CC(C)N1CCc2c(sc(NC(=O)CCc3ccccc3)c2C(N)=O)C1 | -1.46% (inactive)
O=C1CC(/C=C/c2ccc(Cl)cc2)=Nc2ccccc2N1 | 13% (inactive)
COc1ccc(-c2sc3ccccc3c2C#CCO)cc1 | 2.09% (inactive)
CCN(CC)S(=O)(=O)c1ccc(NC(=S)Nc2ccc(F)cc2)cc1 | -1.33% (inactive)
N#C/C(N=Nc1ccccc1O)=N\Nc1ccccc1O | 11.3% (inactive)
CN1CCN(c2ccc(S(=O)(=O)N3CCOCC3)cc2NC(=O)CSCc2ccccc2)CC1 | 1.22% (inactive)
CS(=O)(=O)Nc1cccc(C2=NN(S(=O)(=O)c3ccccc3)C(c3ccco3)C2)c1 (configuration not stated) | -1.08% (inactive)
O=C(CC1(O)C(=O)Nc2ccccc21)c1cccc(Br)c1 (configuration not stated) | -1.33% (inactive)
COC(=O)[C@]1(Cc2ccccc2)N[C@H](CN(C)C(=O)Nc2ccccc2)[C@@H]2C(=O)N(Cc3ccccc3)C(=O)[C@@H]21 | 7.99% (inactive)
COc1ccc(NC(=O)CCNS(=O)(=O)c2ccccc2F)cc1S(=O)(=O)N1CCOCC1 | -1.16% (inactive)
CCN1CCN(Cc2ccc(NC(=O)c3cc(NC(=O)c4cncc(-c5cccs5)c4)cc(OC)c3)cc2C(F)(F)F)CC1 | 0.284% (inactive)
Fc1ccc(CNc2ccccn2)cc1 | -1.43% (inactive)
Cc1c(C(=O)N2CCN(S(=O)(=O)c3cccs3)CC2)oc2ccc(F)cc12 | -1.4% (inactive)
O=C(Nc1cccc(C2=NCCN2)c1)Nc1cccc(C2=NCCN2)c1 | -1.55% (inactive)
O=S(=O)(NCC(c1cccnc1)N1CCOCC1)c1ccccc1 (configuration not stated) | -1.32% (inactive)
